Data taken from the supplement of paper PMC12024529.

System: HEK293 WT BDD-FVIII-Gluc
Experiment: secreted FVIII-Gluc luciferase Z-score vs DMSO control; higher = more FVIII-Gluc secretion
Settings: 5 µM
Protocol: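 Natural plant-compound library (480 compounds, ST catalogue IDs) screened on HEK293 cells stably expressing WT BDD-FVIII-Gaussia luciferase fusion at 5 µM. Secreted Gluc activity in the medium is given as a Z-score relative to DMSO controls.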

| SMILES | secreted FVIII-Gluc luciferase Z-score |
| --- | --- |
| C[C@@H]1O[C@@H](O[C@H]2[C@H](Oc3cc(O)c4c(c3)O[C@H](c3ccc(O)cc3)CC4=O)O[C@H](CO)[C@@H](O)[C@@H]2O)[C@H](O)[C@H](O)[C@H]1O | 1.39 |
| C[C@@H]1C(=O)O[C@H]2[C@@H](O)[C@@]34[C@H]5CC(C(C)(C)C)[C@]36[C@@H](OC(=O)[C@@H]6O)O[C@@]4(C(=O)O5)[C@@]12O (stereo not given in full) | 0.119 |
| Cn1cnc2c1c(=O)[nH]c(=O)n2C | 0.889 |
| CC[C@H](/C=C/[C@@H](C)[C@H]1CC[C@H]2[C@@H]3CC=C4C[C@@H](O)CC[C@]4(C)[C@H]3CC[C@]12C)C(C)C | 0.586 |
| CC12CCC3c4ccc(O)cc4CCC3C1CCC2=O (stereo not given) | 0.301 |
| NC(=O)C1CCCN1C(=O)C(Cc1cnc[nH]1)NC(=O)C1CCC(=O)N1 (stereo not given) | 0.443 |
| N=c1ccn2c(n1)OC1C2OC(CO)[C@H]1O (stereo not given in full) | -1.3 |
| Cc1cc2nc3c(=O)[nH]c(=O)nc-3n(CC(O)C(O)C(O)CO)c2cc1C (stereo not given) | 0.252 |
| C[C@H](CCC(=O)O)[C@H]1CC[C@H]2[C@@H]3[C@H](O)C[C@@H]4C[C@H](O)CC[C@]4(C)[C@H]3CC[C@]12C | 0.787 |
| CC1=C(/C=C/C(C)=C/C=C/C(C)=C/C(=O)O)C(C)(C)CCC1 | -0.377 |
| O=c1c(O)c(-c2ccccc2)oc2cc(O)cc(O)c12 | 0.586 |
| O=c1ccc2cc3ccoc3cc2o1 | -0.26 |
| COc1ccc(-c2coc3ccc(OC4OC(COC(C)=O)C(OC(C)=O)C(OC(C)=O)C4OC(C)=O)c(OC(C)=O)c3c2=O)cc1 (stereo not given) | -0.543 |
| CC(C)=CCC/C(C)=C/CC/C(C)=C/CO | 0.255 |
| COC(=O)[C@@H]1[C@H]2C[C@H]3c4[nH]c5ccccc5c4CCN3C[C@@H]2CC[C@@H]1O | 0.00333 |
| CN(C)[C@@H]1C(=O)C(C(=O)NCN2CCCC2)=C(O)[C@@]2(O)C(=O)C3=C(O)c4c(O)cccc4[C@@](C)(O)[C@H]3C[C@@H]12 | 0.407 |
| N[C@@H](Cc1c[nH]c2ccc(O)cc12)C(=O)O | 0.43 |
| Cc1cc2ccc(=O)oc2cc1OC[C@@H](O)C(C)(C)O | -0.00524 |
| CC1CC[C@H](C(C)C)C(O)C1 (stereo not given in full) | 0.453 |
| CC1CC2(C)Oc3ccccc3C3OCC1(COC(=O)Nc1ccccc1)C(C)C32 (stereo not given) | -0.945 |

| SMILES | secreted FVIII-Gluc luciferase Z-score |
| --- | --- |
| COc1ccc(-c2coc3cc(OC4OC(CO)C(O)C(O)C4O)cc(O)c3c2=O)cc1 (stereo not given) | -0.0597 |
| CN1C(CC(=O)c2ccccc2)CCC[C@H]1CC(O)c1ccccc1 (stereo not given in full) | -0.246 |
| Oc1ccc(/C=C/c2cc(O)cc(O)c2)cc1 | 0.294 |
| N[C@@H](Cc1c[nH]cn1)C(=O)O | 0.64 |
| O=c1ccn([C@@H]2O[C@H](CO)[C@@H](O)[C@H]2O)c(=O)[nH]1 | 0.943 |
| C=C[C@@](C)(O)CC[C@@H]1[C@@]2(C)CCCC(C)(C)[C@@H]2CC[C@@]1(C)O | 0.556 |
| O=c1cc(-c2ccccc2)oc2cccc(O)c12 | -0.455 |
| O=c1c(O)c(-c2ccc(O)cc2)oc2cc(O)ccc12 | 0.511 |
| C=C(CO)C1Cc2c(ccc3c(=O)c4c(oc23)COc2cc(OC)c(OC)cc2-4)O1 (stereo not given) | 0.0519 |
| N=C(N)NCCC[C@H](N)C(=O)O | 0.938 |
| Nc1nc2c(ncn2[C@@H]2O[C@H](CO)[C@@H](O)[C@H]2O)c(=O)[nH]1 | 1.04 |
| O=C(/C=C/c1ccc(O)cc1)c1ccccc1O | 0.315 |
| O=c1cc(-c2ccccc2O)oc2c1ccc1ccccc12 | 0.301 |
| COc1cc2c(cc1OC)C(=O)Cc1ccc3c(c1CN(C)CC2)OCO3 | 0.000104 |
| C=C[C@@]1(C)C=C2CC[C@@H]3[C@](C)(CCC[C@@]3(C)C(=O)O)[C@H]2CC1 | -0.481 |
| O=c1cc(-c2cccc(O)c2)oc2cc(O)ccc12 | -0.00771 |
| COC(=O)CC[C@@H](C)[C@H]1CC[C@H]2[C@@H]3CC[C@@H]4C[C@H](O)CC[C@]4(C)[C@H]3C[C@H](O)[C@]12C | 0.392 |
| O=C(/C=C/c1ccc(O)c(O)c1)O[C@@H]1CC(O)(C(=O)O)CC(O)C1O (stereo not given in full) | 0.588 |
| C/C1=C\CC(OC(=O)c2ccc(O)cc2)/C(C)=C/C(O)C(C)(C)CCC1 (stereo not given) | -0.0859 |
| O=c1c(O)c(-c2ccc(O)cc2)oc2cc(O)cc(O)c12 | -0.239 |
